# Laboratory results: PubChem BioAssay (NCI)
# About 83,000 compounds went through this panel and 20% of them were active in at least one assay; those are over-represented in the sample as a whole.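 The endpoint reported here, percent growth, reads 100 for growth as untreated, 0 for no net growth and -100 for all cells dead.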 Active and inactive are the calls of the source.
# Test system: SNB-75 CNS
# Assay: NCI-60 one-dose screen, 48 h (100 = growth as untreated, 0 = no growth, -100 = all killed)
# Conditions: 10 µM
# Procedure: Growth inhibition of the SNB-75 human tumor cell line is measured as a screen for anti-cancer activity. Cells are grown in 96 well plates and exposed to the test compound for 48 hours. Compounds are tested at a single concentration, which is 10^-5 M for most compounds. The reported endpoint is percent growth (GI% or GIPRCNT), where numbers from 0 - 100% represent growth inhibition, and numbers from -100% - 0 represent cell death. For example, a value of 40 represents 60% growth inhibition. A value of 0 means no net growth occurred over the course of the experiment. A value of -40 indicates 40% of cells at the beginning of the experiment died by the end of the experiment. A value of -100 means all cells are dead at the end of the experiment.
# NCI-60 Human Tumor Cell Lines Screen was performed using the standard one-dose NCI protocol, which is described in more detail at https://dtp.cancer.gov/discovery_development/nci-60/default.htm.
# Compounds with GIPRCNT values below 10 were considered active. Activity score was based on GIPRCNT using the following formula: […]
# Score is 0 for GIPRCNT values of 100 or above, 50 for GIPRCNT values of 0, and 100 for GIPRCNT values of -100.
row,Structure (SMILES),growth
1,CCOC(=O)C1=C(N)N(c2ccccc2)C2=C(C(=O)CC(C)(C)C2)C1c1ccc(Cl)cc1 (stereo not given),73% (inactive)
2,O=C(N/N=C/c1ccc(B(O)O)o1)c1[nH]c2ccc(Br)cc2c1-c1ccccc1,98.1% (inactive)
3,CN1C(=O)/C(=C/c2nccs2)SC1=S,66.4% (inactive)
4,O=C(Nc1ccc(OCc2ccccc2)cc1)Nc1ccc(Cl)c(C(F)(F)F)c1,-20.2% (active)
5,O=C(NO)c1ccc(Cn2ccc3c(NCc4ccccc4)ncnc32)cc1,-8.17% (active)
6,O=c1oc2ccc(-c3ccc(F)cc3F)cc2c(=O)n1-c1ccc(Cl)c(C(F)(F)F)c1,-4.03% (active)
7,N#Cc1c(NC(=O)c2cccc(C(F)(F)F)c2)sc2c1CCC(O)=C2,46.7% (inactive)
8,CC1=N/C(=C\c2ccc(N(C)C)cc2)C(=O)N1CCc1ccc(S(N)(=O)=O)cc1,77.8% (inactive)
9,O=C(Nc1cccc([N+](=O)[O-])c1)Nc1cccc([N+](=O)[O-])c1,90.5% (inactive)
10,C=CC(=O)Nc1ccc(C(=O)/C=C/c2ccc(N(C)CCF)cc2)c(O)c1,-8.38% (active)
11,CC(=O)Nc1nc(-c2ccc(N3CCN(C)CC3)c(NS(=O)(=O)c3cccc4c(N(C)C)cccc34)c2)cs1,56.5% (inactive)
12,O=C(c1ccc([N+](=O)[O-])c([N+](=O)[O-])c1O)n1[nH]c(=O)c2ccccc2c1=O,93.5% (inactive)
13,O=C(N/C(=C1/OCCN1Cc1ccccc1)[P+](c1ccccc1)(c1ccccc1)c1ccccc1)c1ccccc1,26.9% (inactive)
14,Cc1noc2c(Cc3ccc([N+](=O)[O-])cc3)nn(CC(=O)N/N=C/c3ccc(Br)cc3)c(=O)c12,104% (inactive)
15,CCOP(=O)(OCC)O[C@H]1CCC(=O)[C@@H]2[C@H]1[C@H]1C[C@@H]3[C@@]4(C)CCCC(C)(C(=O)OC)[C@@H]4CC[C@@]23C=C1C(C)C (stereo not given in full),100% (inactive)
16,Cc1ccc(-c2cc(-c3cc4ccccc4nc3Cl)[nH]c(=O)n2)cc1,-17.2% (active)
17,O=C(CSc1nnc(-c2c[nH]c3ccccc23)n1-c1ccccc1)c1ccc(Cl)cc1,54.7% (inactive)
18,O=c1nc(-c2ccccc2)cc(-c2cc3ccccc3nc2Cl)[nH]1,26.5% (inactive)
19,COc1ccc2nc(Cl)c(-c3cc(-c4ccccc4)nc(=O)[nH]3)cc2c1,70.1% (inactive)
20,CC1(c2ccccc2)NC(=O)N(CC(=O)Nc2ccc(C(=O)/C=C/c3ccc(Br)cc3)cc2)C1=O (stereo not given),41.6% (inactive)

row,Structure (SMILES),growth
1,Cc1ccc(C(C)C)cc1NC(=O)c1ccccc1O,46.4% (inactive)
2,O=C(Cn1nc(-c2ccccc2)ccc1=O)NNC(=S)NC1CCCCC1,96.6% (inactive)
3,Cc1ccc(C(=O)NCCCNc2nc(Nc3ccc(N4CCN(C)CC4)cc3)nc3ccsc23)cc1,71.9% (inactive)
4,COC(=O)C[C@](O)(CCCC(C)(C)O)C(=O)O[C@H]1C(OC)=C[C@@]23CCC(=O)N2CCc2cc4c(cc2[C@@H]13)OCO4,94.6% (inactive)
5,O=C(Nc1ccc(Cl)c(C(F)(F)F)c1)c1cncc(C#Cc2cnc3ccc(N4CCOCC4)nn23)c1,-1.28% (active)
6,Clc1cccc(N/N=C/c2c[nH]c3ccccc23)n1,15.5% (inactive)
7,CN1CCN(c2ccc(C(=O)/C=C/c3ccc(C#N)cc3)cc2)CC1,94.2% (inactive)
8,CCOc1ccc(/C=N/NC(=O)Cn2nc(Cc3ccccc3)c3onc(C)c3c2=O)cc1,-23.7% (active)
9,CCCSc1nc(NC2CC2)c(C#N)c(-c2ccc(OC)cc2)n1,103% (inactive)
10,O=C(CS(=O)(=O)c1oc(-c2ccc(Cl)cc2)nc1S(=O)(=O)c1ccccc1)N1CCCC1,55.7% (inactive)
11,O=C(/C=C/Nc1ccc(F)cc1F)c1ccc2c(c1)Nc1ccccc1S2,124% (inactive)
12,COc1cc(/C=C/C(=O)c2cc(OC)c(OC)c(OC)c2)ccc1Oc1nc(Nc2ccc(F)cc2)nc(N(C)C)n1,-64.8% (active)
13,COc1ccc(-c2nc(Nc3ccccc3S(N)(=O)=O)c3ccccc3n2)cc1,109% (inactive)
14,Cc1cc(C)nc(NS(=O)(=O)c2ccc(N/C(N)=N/c3nccc(-c4ccccc4)n3)cc2)n1,88.3% (inactive)
15,NS(=O)(=O)c1ccc(NC(=O)CSc2ccc(-c3ccc(Cl)cc3)nn2)c(Br)c1,42.3% (inactive)
16,CC(=O)Nc1ccc(-c2cn(-c3cccc(C(=O)Nc4ccc(Cl)c(C(F)(F)F)c4)c3)nn2)cn1,88% (inactive)
17,O=C(CNc1nc(-c2ccccc2)cs1)Nc1cccc(Cl)c1,50.2% (inactive)
18,Cn1cc(-c2cc(N)n3nc(-c4c[nH]c5ccc(Br)cc45)cc3n2)c2cccnc21,-73.1% (active)
19,Cc1ccc2nc(-c3ccc(-c4nnc(SCC(=O)Nc5ccc(Cl)cc5)o4)cc3)[nH]c2c1,101% (inactive)
20,C=C(C)[C@@H]1CC[C@]2(C)[C@H](CC=C3[C@@H]4CC(C)(C)CC[C@]4(C(=O)N4CCOCC4)CC[C@]32C)[C@@]1(C)CCCN,-91.2% (active)
